Assay outcomes (PubChem BioAssay)
A selection: hits, their analogues and other compounds. The true share with any hit is near 3.4%.
MITF primary: inhibitors of human MITF; AlphaScreen MITF homodimerization, bead proximity signal; inhibition, % at 2.6 µM; O75030; hit rate 0.91% among 650,000; in the data active = inhibition above about 50%;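 also: 0% = vehicle wells with protein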
GPR151 ag: activators of human GPR151 | activation, % at 11.2 µM | AID 1508602 | PathHunter beta-arrestin GPR151 cells, luminescence | hit rate 1% among 650,000; in the data active = activation above about 4.9%;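 also: 0% = median of compound wells and 100% = cells with positive control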
TEAD-YAP inh: TEAD-YAP interaction inhibition; HEK-TIYL cells, TEAD-Gal4/YAP UAS-luciferase luminescence; inhibition, % at 9.12 µM; hit rate 1.4% among 640,000; in the data active = inhibition above about 32%;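 also: 0% = median of test compound wells and 100% = reference inhibitor wells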
FBW7 act: human FBW7 E3 ligase activation, primary screen. Q969H0. AlphaScreen FBW7–phospho-cyclin E peptide binding, activator screen. normalized activity (activation), % at 26.1 µM. hit rate 0.13% among 650,000. AID 1259310; in the data active = normalized activity above about 1.9%;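 also: purified mutant Fbw7 with reduced substrate affinity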
Target sequence (Q969H0 whole entry, looked up): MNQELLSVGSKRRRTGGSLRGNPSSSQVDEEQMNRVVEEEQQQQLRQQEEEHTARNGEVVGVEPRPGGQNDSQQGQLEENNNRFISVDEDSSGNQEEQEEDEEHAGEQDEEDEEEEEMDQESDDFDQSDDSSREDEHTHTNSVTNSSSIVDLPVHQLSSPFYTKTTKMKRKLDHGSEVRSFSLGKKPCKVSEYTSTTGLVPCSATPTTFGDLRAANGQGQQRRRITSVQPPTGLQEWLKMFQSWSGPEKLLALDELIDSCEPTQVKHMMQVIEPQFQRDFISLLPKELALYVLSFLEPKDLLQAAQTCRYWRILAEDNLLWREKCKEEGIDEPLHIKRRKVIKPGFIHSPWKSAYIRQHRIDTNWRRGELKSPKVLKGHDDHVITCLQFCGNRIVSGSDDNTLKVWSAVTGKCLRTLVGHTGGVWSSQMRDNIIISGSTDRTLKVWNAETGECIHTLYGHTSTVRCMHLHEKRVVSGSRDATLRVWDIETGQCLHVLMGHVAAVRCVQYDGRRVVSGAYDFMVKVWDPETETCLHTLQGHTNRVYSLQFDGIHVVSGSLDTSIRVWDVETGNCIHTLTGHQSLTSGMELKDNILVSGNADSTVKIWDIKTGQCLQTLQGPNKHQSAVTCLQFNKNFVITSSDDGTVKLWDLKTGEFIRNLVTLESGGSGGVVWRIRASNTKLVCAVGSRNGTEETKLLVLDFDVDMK
* hit, by the source's call; ! = not active in a repeat.

SMILES	MITF primary	GPR151 ag	TEAD-YAP inh	FBW7 act
COc1ccc(/C=C2\C=C(c3ccccc3)N(c3ccccc3Br)C2=O)cc1	9.7	-0.7	23.8	-0.1
COc1cc(/C=C2/NC(=S)NC2=O)ccc1O	-0.5	0.2	54.4*	0.1
CCOC(=O)C1CCN(c2nccc(-c3ccc(S(C)(=O)=O)cc3)n2)CC1	5.6	-0.9	6.3	0.2
COCCn1c(=O)[nH]c2nc(-c3ccco3)cnc21	2.3	-0.2	4.1	0.5
COc1cc(OC)c(NC(=O)C2CCCN(S(=O)(=O)c3cnc[nH]3)C2)cc1Cl (configuration not stated)	-0.8	2.0	-8.3	0.8
O=C(O)C1Nc2c(Cl)cc(Cl)cc2C2C=CCC12 (configuration not stated)	59.4*	1.4	8.5	-0.1
CCOC(=O)C1CCN(c2c(Nc3ccc(C)c(F)c3)c(=O)c2=O)CC1	-0.6	-0.2	-9.8	-0.2
CCOc1ccc(C(=O)NC(=S)NCc2cccnc2)cc1Cl	19.4	-1.4	6.6	0.1
O=[N+]([O-])c1ccccc1N=Cc1ccccc1Cl	-3.7	0.0	-3.5	-0.1
Cc1cc(Br)ccc1NC(=O)Cn1cnc2sc3c(c2c1=O)CCCC3	6.6	0.4	-5.3	0.0
NC1=NC(=O)/C(=C/C=C/c2ccc([N+](=O)[O-])o2)S1	97.8*	0.1	35.1*	-0.2
COc1ccc(Cn2c(SC)nc3ccsc3c2=O)cc1	6.7	-1.4	3.3	0.1
COc1cc(C(=O)N/N=C(\C)c2cccs2)cc(OC)c1OC	-0.3	0.5	54.1*	-0.1
C[n+]1ccccc1/C=C1\Sc2ccccc2N1CCO	5.7	0.4	13.4	-0.2
O=c1cc(-c2ccccc2)oc2cc(O)ccc12	-6.1	-2.0	51.1*!	-0.2
CCN1/C(=C/c2ccc3cc(C)ccc3[n+]2C)Sc2ccc3ccsc3c21	23.3	3.3	76.5*	-0.5
CC[n+]1c(/C=C2\Sc3oc4ccccc4c3N2C)ccc2cc(C)ccc21	13.9	-0.4	43.7*	0.4
Nc1ccc(Oc2ccc3c(c2)C(=O)N(CCO)C3=O)cc1	-1.4	-1.0	42.2*	-0.1
CCOC(=O)c1sc2nc(SCc3ccccc3C)n(CCc3ccccc3)c(=O)c2c1C	10.5	-0.1	-20.5	0.1
C=CCNC(=O)c1sc(=S)n(-c2ccccc2)c1N	10.7	1.0	-13.4	0.1
Cc1ncc(CO)c(/C=N/NC(=O)c2cc3c(s2)CCCC3)c1O	28.7	-0.5	40.4*	-0.8
O=C(Nc1ccc(N2CCCC2=O)cc1)c1ccco1	-16.2	-8.9	59.2*	-0.2
Cc1cc(NC(=O)Cc2ccccc2)ccc1-c1cc2ccccc2oc1=O	-4.6	-0.5	54.0*	-0.1
CCN1CCN(c2ncn(-c3ccc(Nc4nccc(-c5cc(C#N)cc(N6CCOCC6)c5)n4)cc3)n2)CC1	4.0	0.0	2.9	-0.1
Fc1ccc(C(c2nnnn2Cc2ccco2)N2CCN(C3CCCCC3)CC2)cc1 (configuration not stated)	-3.0	0.6	-5.7	-0.1
SMILES	MITF primary	GPR151 ag	TEAD-YAP inh	FBW7 act
Cc1cc(C)cc(NC(=O)COc2cccc3c2OC(C)(C)C3)c1	0.0	-1.0	-11.9	-0.1
O=C(NNC(=O)c1ccccc1-c1nc2ccccc2[nH]1)c1ccccc1	-4.6	1.8	4.5	-0.1
CCOCC(=O)Nc1ccc(-c2cn3c(C)csc3n2)cc1	-6.0	0.4	51.0*	0.0
NCC(O)c1ccc(O)c(O)c1 (configuration not stated)	76.9*!	0.4	8.3	-0.3
Cc1cccc(NC(c2ccc(Cl)cc2)c2ccc3cccnc3c2O)n1 (configuration not stated)	-1.5	-0.9	90.1*	-0.4
CN(C)c1ccc(/C=c2\sc3nc4ccccc4n3c2=O)cc1	-10.2	-1.2	73.9*	0.3
Cc1ccc(S(=O)Cc2ccc(C(=O)N3CCN(c4ccccc4)CC3)o2)cc1 (configuration not stated)	2.5	0.4	49.7*	0.1
Cc1c(-c2ccc(/C=N/NC(=O)Cn3nnnc3-c3ccccc3)o2)ccc([N+](=O)[O-])c1C	8.2	0.7	3.3	-0.1
N#C/C(=C/c1ccccc1Cl)C(=O)Nc1sc2c(c1C(N)=O)CCCC2	15.7	-0.8	9.3	0.1
COc1ccccc1C(=O)NC(=S)Nc1ccccc1	3.7	-1.3	36.1*	-0.1
Cc1ccc(CNc2nc(CN(C)C3CCOC3)nc3ccccc23)cc1 (configuration not stated)	9.7	-0.7	11.3	-0.3
CC1=CCC(C(=O)O)C(C(=O)Nc2ccc(-c3nc4ccc(C)cc4s3)cc2)C1 (configuration not stated)	-11.6	-3.0	59.1*	0.0
O=C(CCc1ccccc1)Nc1cc([N+](=O)[O-])ccc1F	16.7	0.3	61.1*	-0.6
CS(=O)(=O)c1cccc(-c2ccnc(Nc3ccc(-n4cnc(N5CCC(O)CC5)n4)cc3)n2)c1	4.5	-0.6	41.7*	-0.1
CC(C)CNC(=O)COC(=O)c1ccc(O)cc1	9.0	0.3	3.3	0.0
Cc1cc2c(cc1C)n(C1CC(=O)C3OCC1O3)c(=S)n2Cc1ccccc1Cl (configuration not stated)	13.4	2.2	48.0*	0.1
OC1(c2ccc(OC(F)F)cc2)CSC(=Nc2cccnc2)N1C1CC1 (configuration not stated)	19.9	0.4	42.1*	-0.1
Cc1cc(C)c2c(c1)[C@@H]1C=CC[C@@H]1[C@H](c1ccc(C(=O)O)cc1)N2	8.5	-1.4	16.5	-0.1
OCCCNc1cc(-c2ccccn2)nc(-c2ccccn2)n1	114.6*	4.1	3.2	-0.8
CC(C)(C)NC(=O)CSc1nc(-c2ccccc2)cs1	-19.1	1.7	61.8*	0.3
Cc1nc2cc(Cl)c([N+](=O)[O-])cc2s1	2.5	2.5	1.1	2.0*
CC(=O)c1cccc(-c2nc(NCCCN3CCCC3=O)c3ncn(-c4ccccc4)c3n2)c1	-6.8	-0.8	57.9*	-0.1
c1cncc(Nc2nc(NCCN3CCOCC3)c3ncn(-c4ccsc4)c3n2)c1	-2.6	1.1	50.9*	-0.1
CC(=O)c1ccc(S(=O)(=O)NCCC(C)C)cc1	5.4	1.1	7.8	-0.1
COc1ccc(OCC2c3cc(OC)c(OC)cc3CCN2C(=O)/C=C/c2cc(OC)c(OC)c(OC)c2)cc1 (configuration not stated)	-4.2	-1.1	28.9	0.0
SMILES	MITF primary	GPR151 ag	TEAD-YAP inh	FBW7 act
CNS(=O)(=O)c1ccc(NC(=O)/C=C/c2ccco2)cc1	-3.3	-0.4	-9.4	-0.1
COc1ccc(C2CC(=O)C3=C(C2)NC(C)=C(C(=O)OC2CCCC2)C3c2cccc(C)c2)cc1OC (configuration not stated)	-34.4	0.3	46.8*	0.1
O=C(NCCOCCNC(=O)Nc1ccccc1)Nc1ccccc1	9.7	-2.2	3.1	0.2
CCCCOC(=O)CNS(=O)(=O)c1ccc([N+](=O)[O-])cc1	0.9	-1.2	9.3	0.1
O=C(NCC(c1ccco1)S(=O)(=O)c1cccs1)c1ccc([N+](=O)[O-])cc1 (configuration not stated)	10.0	-1.3	-5.1	0.3
COc1cc2ccccc2cc1C(=O)Nc1ccccc1-c1nc2ccccc2[nH]1	-2.0	0.9	7.1	2.6*
COc1cccc(CNC(=O)Nc2ccc(-c3cn[nH]c3)cc2N(C)CCN(C)C)c1	28.8	0.7	-1.9	0.6
